NPC1 prom act: activators of NPC1 promoter; Huh7 NPC1 promoter luciferase reporter, 24 h; Potency, µM (titrated, usually from 9.22 µM), for inactives: at the highest dose activation, most hits filed as activators; actives 2.4% (n = 320,000); AID 485313; further: % of control where 0% means no effect; nearly all actives have a fitted effect of over 60% in size
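NPC1 promoter–luciferase Huh7 cells; 24 h compound; luminescence.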
ELG1 repair inh: ELG1-dependent DNA repair inhibition; HEK293T ELG1-luciferase reporter, luminescence, 16 h; DNA damage induced by 5-fluorouridine; Potency, µM (doses to about 46.1 µM), for the others: at the highest dose activity change, negative = inhibition, usual class: inhibitors; actives 2.3% (n = 330,000); AID 504467; further: on the % scale 0 is the no-effect control and ±100 the full control effect; nearly all actives have a fitted effect of over 55% in size
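HEK293T cells expressing luciferase-tagged ELG1 (2,000/well) received 5-Fluorouridine plus compound or DMSO for 16 hr at 37 °C. Luciferase was read by ONE-Glo luminescence after 30 min at room temperature.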
ELG1 genotoxic: genotoxicity induction in ELG1-luciferase HEK293T cells; Potency, µM (top dose mostly 46 µM), inactives show at the top dose activity change, positive = activation, hits mostly activators; HEK293T ELG1-luciferase reporter, luminescence, 16 h; actives 1.3% (n = 330,000); further: % of control where 0% means no effect; nearly all actives have a fitted effect of over 60% in size
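DMSO vehicle served as control against compound-treated ELG1-luciferase HEK293T cells; exposure lasted 16 hr at 37 °C and 5% CO2, followed by ONE-Glo luminescence detection after 30 min.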
SMN2 splice enh: increases expression of the SMN2 splice variant; actives 2.8% (n = 210,000); HEK293 SMN2-luciferase splicing reporter, luminescence, 30-36 h; Potency, µM (doses to about 46.1 µM), for the others: at the top dose activity change, positive = activation, usual class: activators; AID 1458; further: % of control where 0% means no effect; nearly all actives have a fitted effect of over 55% in size
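HEK293 cells carry an SMN2 minigene-luciferase reporter in which exon 7 inclusion puts luciferase in frame. Cells were seeded at 2000 cells/well, attached for 10-12 hours, then exposed to compounds for 30-36 hours at 37C before ONE-Glo luminescence.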
FLuc modulator: counter-screen for miR-21 project: firefly luciferase inhibitors or activators. P08659. purified FLuc, Km substrates, luminescence inhibition. Potency, µM (highest dose often 57.5 µM), inactives show top-dose activity change, negative = inhibition, usual class: inhibitors. actives 6.9% (n = 360,000). AID 588342;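 further: plate controls were vehicle for no effect and reference inhibitor for full effect; nearly all actives have a fitted effect of over 55% in size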
Target sequence (P08659 whole entry, looked up): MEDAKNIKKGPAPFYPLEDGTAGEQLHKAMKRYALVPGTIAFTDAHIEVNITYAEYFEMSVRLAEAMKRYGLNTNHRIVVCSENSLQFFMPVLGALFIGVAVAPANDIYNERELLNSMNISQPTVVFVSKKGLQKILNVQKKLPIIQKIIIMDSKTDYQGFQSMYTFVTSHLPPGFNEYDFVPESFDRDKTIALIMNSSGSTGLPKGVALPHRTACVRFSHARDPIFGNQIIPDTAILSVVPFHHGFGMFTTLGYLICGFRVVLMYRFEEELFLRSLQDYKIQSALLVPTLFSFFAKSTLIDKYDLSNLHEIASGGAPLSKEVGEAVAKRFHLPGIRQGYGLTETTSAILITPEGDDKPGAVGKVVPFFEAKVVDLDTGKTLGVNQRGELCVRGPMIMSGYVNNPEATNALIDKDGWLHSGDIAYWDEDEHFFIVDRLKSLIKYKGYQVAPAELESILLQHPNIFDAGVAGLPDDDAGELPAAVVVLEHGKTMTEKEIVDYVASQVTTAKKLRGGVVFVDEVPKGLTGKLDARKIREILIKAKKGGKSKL
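Purified P. pyralis luciferase (10nM final) with 10uM D-luciferin and 10uM ATP (Km levels) in 50mM Tris acetate pH 7.5, 10mM Mg acetate, 0.01% Tween-20, 0.05% BSA; qHTS 6-point titration, ~60 µM downward; luminescence read.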
Rab9 promoter act: Rab9 promoter activation | Huh7 Rab9 promoter-luciferase reporter, luminescence, 24 h | Potency, µM (series often up to 9.22 µM), without a hit: at the highest dose activation, negative = inhibition, most hits filed as activators | actives 2.8% (n = 320,000); further: % of control where 0% means no effect; nearly all actives have a fitted effect of over 60% in size
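Cells were plated at 1500 per well in reduced-serum medium with 10% FBS and left 2 h. Compound in DMSO was then added for 24 h at 37 °C. Reporter signal was read by luminescence after 10 min with luciferase detection reagent.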
An asterisk follows results filed as active. Compounds with a hit are over-represented: about 9.3% of the library has one in this group of screens. The call rests on the fitted dose curve; in most records, active means well fitted curve in the direction sought with a large enough effect; inconclusive means small, poorly fitted or top-dose-only effect, or another doubt; inactive means no such curve, though single readings can be large; an effect the other way counts as inactive or inconclusive. Potency means the concentration at half of the fitted maximal effect.

Results for COc1ccc(OC)c(NC(=O)CCc2nnc3ccc(N4CCC(C)CC4)nn23)c1 ?
NPC1 prom act: 0%; ELG1 repair inh: inconclusive; ELG1 genotoxic: -4%; FLuc modulator: 2%; Rab9 promoter act: 1%

What do the screens show for `COc1ccc(C(=O)COC(=O)c2ccc3c(c2)OCCO3)c(OC)c1`?
NPC1 prom act: -2%; ELG1 repair inh: inconclusive; ELG1 genotoxic: 14%; FLuc modulator: 12µM*; Rab9 promoter act: 23%

Results for CC(C)CNC(=S)NC(=O)c1ccc(F)cc1 ?
NPC1 prom act: 22%; ELG1 repair inh: inconclusive; ELG1 genotoxic: inconclusive; SMN2 splice enh: inconclusive; FLuc modulator: 30µM*; Rab9 promoter act: 17%

What do the screens show for `Nc1ccc2oc(-c3cccc4ccccc34)nc2c1`?
NPC1 prom act: -2%; ELG1 repair inh: inconclusive; ELG1 genotoxic: 8%; SMN2 splice enh: 10%; FLuc modulator: 13µM*; Rab9 promoter act: 8%

Results for O=S(=O)(Nc1nc2c(s1)CCCC2)c1ccc(Br)cc1 ?
NPC1 prom act: -1%; ELG1 repair inh: -3%; ELG1 genotoxic: -2%; SMN2 splice enh: -80%; FLuc modulator: -4%; Rab9 promoter act: -1%

What do the screens show for `CC(C)(C)NS(=O)(=O)c1cccc(S(=O)(=O)c2cccc(S(=O)(=O)NC(C)(C)C)c2)c1`?
NPC1 prom act: 2.5µM*; ELG1 repair inh: inconclusive; ELG1 genotoxic: inconclusive; SMN2 splice enh: 14µM*; FLuc modulator: 5.4µM*; Rab9 promoter act: 1.6µM*

What do the screens show for `N/C(Cc1cccc2ccccc12)=N\OC(=O)c1cccs1`?
NPC1 prom act: -1%; ELG1 repair inh: -7%; ELG1 genotoxic: -1%; SMN2 splice enh: -1%; FLuc modulator: -4%; Rab9 promoter act: 8%

What do the screens show for `COc1ccccc1NS(=O)(=O)c1ccc(N/N=C/c2c(C)nn(-c3ccccc3)c2N2CCCC2)c([N+](=O)[O-])c1`?
NPC1 prom act: -2%; ELG1 repair inh: -2%; ELG1 genotoxic: 1%; SMN2 splice enh: -34%; FLuc modulator: -4%; Rab9 promoter act: 0%

Results for CCCCNC(=O)C(c1ccc(-c2ccccc2)cc1)N(CCN1CCOCC1)C(=O)CCCCCN1C(=O)NC(c2ccc([N+](=O)[O-])cc2)C(C(=O)OCc2ccccc2)=C1C (stereo unspecified) ?
NPC1 prom act: -9%; ELG1 repair inh: 4%; ELG1 genotoxic: 1%; SMN2 splice enh: -16%; FLuc modulator: inconclusive; Rab9 promoter act: -8%

How did CC(C)c1ccc(-c2cc(C(=O)N3N=C(C(F)F)CC3(O)C(F)F)c3ccccc3n2)cc1 (stereo unspecified) do in these assays?
NPC1 prom act: inconclusive; ELG1 repair inh: inconclusive; ELG1 genotoxic: inconclusive; SMN2 splice enh: inconclusive; FLuc modulator: 1.5µM*; Rab9 promoter act: inconclusive

Results for O=C(CN1CCN(Cc2ccccc2)CC1)N/N=C/c1c[nH]c2ccccc12 ?
NPC1 prom act: -1%; ELG1 repair inh: 0%; ELG1 genotoxic: -4%; SMN2 splice enh: -17%; FLuc modulator: -1%; Rab9 promoter act: -2%

How did CCOc1ccc(CNC(=O)CCCn2ccc3cc(S(=O)(=O)N4CCCC4)ccc32)cc1 do in these assays?
NPC1 prom act: -1%; ELG1 repair inh: -7%; ELG1 genotoxic: -12%; FLuc modulator: 17µM*; Rab9 promoter act: -9%

How did CCCc1nc(SCc2cccnc2)c2c(=O)n(C)c(=O)n(C)c2n1 do in these assays?
NPC1 prom act: -6%; ELG1 repair inh: 16µM*; ELG1 genotoxic: -7%; SMN2 splice enh: -11%; FLuc modulator: 1%; Rab9 promoter act: -1%

Results for CCOC(=O)c1[nH]c2ccc(OC)cc2c1NC(=O)CN1CCSCC1 ?
NPC1 prom act: 0%; ELG1 repair inh: inconclusive; ELG1 genotoxic: -7%; SMN2 splice enh: -6%; FLuc modulator: 5%; Rab9 promoter act: 7%

Results for C/C(=N\Nc1ccc(Cl)c(C(=O)O)c1)c1cc2ccccc2o1 ?
NPC1 prom act: 18%; ELG1 repair inh: inconclusive; ELG1 genotoxic: inconclusive; SMN2 splice enh: 25%; FLuc modulator: 27µM*; Rab9 promoter act: inconclusive

Results for O=C(/C=C/Nc1ccc(Br)cc1F)c1ccccc1 ?
NPC1 prom act: 1.3µM*; ELG1 repair inh: inconclusive; ELG1 genotoxic: inconclusive; SMN2 splice enh: -43%; FLuc modulator: 0.11µM*; Rab9 promoter act: 0.45µM*
